Laboratory results as given in PubChem BioAssay (NCATS).
“And” between values parts separate entries of the source, which are not always exact repeats. Identical values can stand only once. Records with an inconclusive call do not appear. The source made the active and inactive calls. Unless noted, calls follow the shape of the dose curve; as a rule, active = well fitted curve in the direction sought with a large enough effect; inconclusive = small, poorly fitted or top-dose-only effect, or another doubt; inactive = no such curve, though single readings can be large; an effect the other way counts as inactive or inconclusive.

Experiments:
[1] = target: Cytochrome P450 1A2 (Homo sapiens) (UniProt P05177); assay: p450-cyp1a2 (AID 410; calls by dose curve; also: potency is read from the fitted curve at half-maximal effect)
In short: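 Read-out is luminescence from luciferin produced by CYP1A2 demethylation of Luciferin-ME (100uM, at Km). Detection reagent stopped the 60 min NADPH-dependent reaction; signals were normalized to 57 uM furafylline.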

[2] = target: Glucocorticoid receptor (Homo sapiens) (UniProt P04150); assay: GR-GFP Redistribution (AID 450;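 active = compounds whose dose series gives a full or clear partial fitted curve of increased nuclear translocation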; also: potency is read from the fitted curve at half-maximal effect); conditions: U2OS GR-GFP nuclear translocation, laser cytometry, 2 h
[3] = target: Glucocorticoid receptor (Homo sapiens) (UniProt P04150); assay: GR-EFC Redistribution (AID 451; calls by dose curve; also: potency is read from the fitted curve at half-maximal effect); conditions: CHO-K1 GR-EFC translocation, beta-gal luminescence, 2 h
In short: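 CHO-K1 cells stably expressing nuclear-localized β-gal enzyme acceptor and GR fused C-terminally to the enzyme donor fragment; ligand-driven nuclear translocation restores β-gal by complementation. Compounds titrated up to 46 uM final, 2 h at 37 °C; luminescence read.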

[4] = target: Cytochrome P450 3A4 (Homo sapiens) (UniProt P08684); assay: qHTS Assay for Activators of Cytochrome P450 3A4 (AID 885); also: nearly all actives have a fitted effect of over 65% in size
In short: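 CYP3A4 activity: Luciferin-PPXE O-dealkylation, 25uM substrate, 200mM KPO4, RT throughout. Read-out is luciferase luminescence; higher values reflect activation.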

[5] = Confirmation and Secondary Assay for Modulators of Hemoglobin Beta Chain Splicing at IVS2 654 locus (AID 910);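 also: per-well total GFP intensity by laser scanning cytometry after 2-day treatment; % of control where 0% means no effect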
In short: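 HeLa cells stably carrying EGFP interrupted by mutant beta-globin IVS2-654 intron (CMV-driven) were treated with compound for 2 days at 37C; corrected splicing was scored as total peak GFP intensity per well (488 nm excitation, 500-520 nm emission).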

[6] = Confirmation and Secondary Assay for Modulators of Hemoglobin Beta Chain Splicing at IVS2 705 locus (AID 930);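 also: HeLa cells stably expressing the EGFP-705 splicing reporter; GFP fluorescence per well restored by corrected splicing of the IVS2-705 intron in EGFP; % of control where 0% means no effect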
In short: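 HeLa EGFP-705 reporter; 500 cells/well, o/n 37C 5% CO2; cpd 2 d; 488 ex/500-520 em laser scan; total peak GFP intensity/well. Ref: 500 nM […] antisense PNA.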

[7] = qHTS Assay for Lipid Storage Modulators (AID 1519; calls by dose curve; as to activity change, negative = inhibition: % is scaled to controls: 0 for no effect and ±100 for the full control effect); conditions: Drosophila S3 cells, BODIPY lipid droplet/cell ratio, laser cytometry, cells loaded with oleic acid
In short: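 Cells seeded at 5,000 per well were treated with compounds over a concentration series and loaded with oleic acid (400 uM, as added). Lipid droplet fluorescence (488 nm excitation, 500-530 nm channel) was read by laser-scanning cytometry and normalized to 20 uM Triacsin C.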

[8] = target: DNA dC->dU-editing enzyme APOBEC-3G (Homo sapiens) (UniProt Q9HC16); assay: qHTS for inhibitors of Vif-A3G interactions: Validation (AID 588379); also: 0% is about no effect
In short: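 Yellow fluorescence (Ex 488, Em 500-530) of Vif-coexpressing HeLa A3G-eYFP cells, scanned by Acumen cytometer, reports blocked A3G degradation. Cells plated at 700/well overnight at 37 deg C before compound addition, then a further overnight compound incubation at 37 deg C.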

[9] = system: Zika virus NS2B-NS3 protease; assay: Primary screen GU AMC qHTS for Zika virus inhibitors (AID 1347154);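 also: 0% = no-inhibitor control and -100% = no-enzyme control; nearly all actives have a fitted effect of over 70% in size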
In short: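 Unlinked Zika NS2B hydrophilic domain/NS3 protease domain noncovalent complex (25 nM final) in 10 mM Tris-HCl pH 8.0, 0.01% Tween 20, with AMC peptide substrate. Fluorescence (ex 340, em 450 nm) change over 15 min, room temperature; percent inhibition fitted to 4-parameter Hill equation.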

[10] = Counterscreen qHTS for small molecule stabilizers of the endoplasmic reticulum resident proteome: GLuc-NoTag assay (AID 1508627);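 also: 0% = thapsigargin alone and -100% = DMSO vehicle control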
In short: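 Secreted GLuc lacking the SERCaMP modification is measured in SH-SY5Y cells exposed to compound for 19 h and then to thapsigargin (100 nM, 4 h) to deplete ER calcium; hits retested at 11 concentrations, up to 76.6 uM.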

[11] = Primary qHTS for small molecule stabilizers of the endoplasmic reticulum resident proteome: Secreted ER Calcium Modulated Protein (SERCaMP) assay (AID 1508630); also: % is scaled to controls: 0 for no effect and ±100 for the full control effect
In short: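 The SH-SY5Y reporter protocol was run at 3 concentrations up to 38.3 uM (primary) or 11 concentrations (follow-up): 16 h compound, 100 nM thapsigargin for 4 h, then extracellular luciferase luminescence.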

[12] = target: Mitogen-activated protein kinase 10 (Mus musculus) (UniProt Q61831); assay: JNK3 AlphaScreen Assay (AID 530; active = well fitted curve in either direction with a large enough effect, not every such curve was filed as active;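 also: kinase came from lysate of stimulated human HepG2 cells; signal reports phosphorylation of biotinylated GST-cJun 1-79 at Ser73 with 10 µM ATP; % is scaled to controls: 0 for no effect and ±100 for the full control effect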)
In short: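 Biotinylated GST-cJun(1-79) served as substrate for JNK3 in HepG2 lysates stimulated with IL-1beta and TNF-alpha. ATP was 10 uM final, pH 7.6. Ser73 phosphorylation was quantified by AlphaScreen (680 nm excitation).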

[13] = target: Cytochrome P450 2D6 (Homo sapiens) (UniProt P10635); assay: qHTS Assay for Inhibitors and Substrates of Cytochrome P450 2D6 (AID 891); also: potency is read from the fitted curve at half-maximal effect; nearly all actives have a fitted effect of over 60% in size
In short: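 Luminescent read-out of luciferin formed by 5 nM human CYP2D6 demethylating 30 uM Luciferin-ME EGE (Km level) over 60 min at room temperature after NADPH regeneration addition. Data normalized to full inhibition by 1.43 uM quinidine.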

[14] = target: Cytochrome P450 2C19 (Homo sapiens) (UniProt P33261); assay: qHTS Assay for Inhibitors and Substrates of Cytochrome P450 2C19 (AID 899); also: potency is read from the fitted curve at half-maximal effect; nearly all actives have a fitted effect of over 60% in size
In short: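 Human CYP2C19 (5nM) with Luciferin-H EGE at 10uM (its KM) in 50mM KPO4 was preincubated with compound for 10 min at 37C. NADPH regeneration started a 60 min 37C reaction. Luciferin was read by luminescence, normalized to 57uM ketoconazole.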

Glucocorticoid receptor (Homo sapiens), sequence (P04150 whole entry, looked up, the tested form may be a part): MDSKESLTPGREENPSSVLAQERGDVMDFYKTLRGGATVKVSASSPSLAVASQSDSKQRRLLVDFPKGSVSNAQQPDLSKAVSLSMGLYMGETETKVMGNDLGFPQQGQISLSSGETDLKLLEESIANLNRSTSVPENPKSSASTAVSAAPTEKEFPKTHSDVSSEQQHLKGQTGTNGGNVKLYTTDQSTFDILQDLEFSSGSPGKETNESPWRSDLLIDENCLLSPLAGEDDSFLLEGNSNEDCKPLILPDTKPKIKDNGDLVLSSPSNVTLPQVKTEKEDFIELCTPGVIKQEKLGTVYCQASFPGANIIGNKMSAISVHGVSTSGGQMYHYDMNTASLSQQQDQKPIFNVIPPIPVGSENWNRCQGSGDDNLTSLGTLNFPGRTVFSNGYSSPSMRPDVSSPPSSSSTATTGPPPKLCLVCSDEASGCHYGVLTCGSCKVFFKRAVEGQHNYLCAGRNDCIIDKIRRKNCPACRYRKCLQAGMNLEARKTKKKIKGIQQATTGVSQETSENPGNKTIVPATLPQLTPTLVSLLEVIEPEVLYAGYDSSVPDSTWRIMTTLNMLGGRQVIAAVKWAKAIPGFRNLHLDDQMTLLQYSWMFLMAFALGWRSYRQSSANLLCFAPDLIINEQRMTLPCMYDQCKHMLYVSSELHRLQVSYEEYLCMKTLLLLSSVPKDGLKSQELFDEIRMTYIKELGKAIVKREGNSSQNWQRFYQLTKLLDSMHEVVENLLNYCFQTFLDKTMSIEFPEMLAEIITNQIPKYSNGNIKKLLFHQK
DNA dC->dU-editing enzyme APOBEC-3G (Homo sapiens), sequence (Q9HC16 whole entry, looked up): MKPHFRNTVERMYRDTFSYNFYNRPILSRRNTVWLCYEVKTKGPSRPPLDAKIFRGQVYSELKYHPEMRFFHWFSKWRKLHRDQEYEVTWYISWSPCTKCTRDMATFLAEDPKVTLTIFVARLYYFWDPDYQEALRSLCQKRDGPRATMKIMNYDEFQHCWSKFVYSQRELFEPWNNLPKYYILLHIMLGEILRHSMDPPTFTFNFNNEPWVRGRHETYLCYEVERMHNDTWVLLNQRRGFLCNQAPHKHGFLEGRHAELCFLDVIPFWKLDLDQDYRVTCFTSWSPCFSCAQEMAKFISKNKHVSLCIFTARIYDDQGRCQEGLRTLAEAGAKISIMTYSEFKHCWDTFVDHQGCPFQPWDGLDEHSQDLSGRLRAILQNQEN
Cytochrome P450 3A4 (Homo sapiens), sequence (P08684 whole entry, looked up): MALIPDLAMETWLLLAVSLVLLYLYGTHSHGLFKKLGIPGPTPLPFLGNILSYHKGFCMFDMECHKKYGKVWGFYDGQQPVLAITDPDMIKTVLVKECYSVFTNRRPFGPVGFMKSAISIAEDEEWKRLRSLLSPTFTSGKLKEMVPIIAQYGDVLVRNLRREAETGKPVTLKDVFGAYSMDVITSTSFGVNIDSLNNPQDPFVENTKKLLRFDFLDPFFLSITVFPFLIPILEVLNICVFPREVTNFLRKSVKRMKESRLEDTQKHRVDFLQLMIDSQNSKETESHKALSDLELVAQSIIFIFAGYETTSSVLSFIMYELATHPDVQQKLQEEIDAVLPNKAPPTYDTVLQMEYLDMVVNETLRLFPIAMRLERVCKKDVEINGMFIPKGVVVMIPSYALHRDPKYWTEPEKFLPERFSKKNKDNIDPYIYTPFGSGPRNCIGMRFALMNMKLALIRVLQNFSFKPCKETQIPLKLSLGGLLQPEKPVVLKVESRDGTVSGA
Cytochrome P450 2C19 (Homo sapiens), sequence (P33261 whole entry, looked up): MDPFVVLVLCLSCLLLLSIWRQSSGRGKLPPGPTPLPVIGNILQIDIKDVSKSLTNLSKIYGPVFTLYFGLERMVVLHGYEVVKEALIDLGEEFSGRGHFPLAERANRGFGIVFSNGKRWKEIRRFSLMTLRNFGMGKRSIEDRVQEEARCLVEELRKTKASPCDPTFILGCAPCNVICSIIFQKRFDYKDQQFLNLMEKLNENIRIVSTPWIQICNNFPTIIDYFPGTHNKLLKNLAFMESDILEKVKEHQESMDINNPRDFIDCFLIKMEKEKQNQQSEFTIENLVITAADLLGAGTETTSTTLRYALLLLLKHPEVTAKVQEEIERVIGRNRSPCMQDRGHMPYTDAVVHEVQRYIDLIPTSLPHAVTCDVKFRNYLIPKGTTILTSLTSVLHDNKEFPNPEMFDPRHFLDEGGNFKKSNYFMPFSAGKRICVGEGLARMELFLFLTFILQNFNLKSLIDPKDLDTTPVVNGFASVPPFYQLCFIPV
Cytochrome P450 1A2 (Homo sapiens), sequence (P05177 whole entry, looked up): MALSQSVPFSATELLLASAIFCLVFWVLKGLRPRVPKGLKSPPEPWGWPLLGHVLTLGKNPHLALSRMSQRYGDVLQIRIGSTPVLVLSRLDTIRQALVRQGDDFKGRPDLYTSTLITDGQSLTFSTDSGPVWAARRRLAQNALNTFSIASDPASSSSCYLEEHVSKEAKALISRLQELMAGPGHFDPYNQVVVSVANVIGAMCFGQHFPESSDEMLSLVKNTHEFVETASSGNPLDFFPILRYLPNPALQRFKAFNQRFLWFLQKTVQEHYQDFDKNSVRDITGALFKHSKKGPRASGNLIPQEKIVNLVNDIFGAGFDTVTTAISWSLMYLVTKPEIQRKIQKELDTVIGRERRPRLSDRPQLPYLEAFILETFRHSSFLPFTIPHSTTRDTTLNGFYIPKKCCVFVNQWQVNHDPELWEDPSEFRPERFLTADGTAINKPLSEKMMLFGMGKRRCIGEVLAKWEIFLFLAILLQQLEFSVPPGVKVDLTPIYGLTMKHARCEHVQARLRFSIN
Cytochrome P450 2D6 (Homo sapiens), sequence (P10635 whole entry, looked up): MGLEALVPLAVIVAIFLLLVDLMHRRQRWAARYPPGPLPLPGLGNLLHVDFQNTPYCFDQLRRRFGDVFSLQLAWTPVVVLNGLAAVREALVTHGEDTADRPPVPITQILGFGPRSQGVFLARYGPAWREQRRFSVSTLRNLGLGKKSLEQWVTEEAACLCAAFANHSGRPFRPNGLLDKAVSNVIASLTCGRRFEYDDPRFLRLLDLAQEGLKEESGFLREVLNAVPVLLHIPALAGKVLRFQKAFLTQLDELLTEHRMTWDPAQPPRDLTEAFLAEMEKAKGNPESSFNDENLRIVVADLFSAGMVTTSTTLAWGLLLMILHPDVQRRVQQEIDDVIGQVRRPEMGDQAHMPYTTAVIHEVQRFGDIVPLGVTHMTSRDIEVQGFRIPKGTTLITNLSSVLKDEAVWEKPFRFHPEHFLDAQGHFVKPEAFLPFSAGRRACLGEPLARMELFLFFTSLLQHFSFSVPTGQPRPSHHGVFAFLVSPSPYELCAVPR

NCCOB(c1ccccc1)c1ccccc1
inactive: Potency [2] > 46 µM | Potency [3] > 46 µM | Potency [4] | outcome [5] | outcome [6] | activity change, negative = inhibition ([7]; at 57.5 µM (top of the series)) -7.96% and -2.88% | Potency [8] | Potency [9] | Potency [10]
-4.57% and 13.6%: max response ([7]; measured here: cell count channel max response)
-11.1% and 11.6%: max response ([7]; measured here: lipid channel max response)
active: Potency [1] 15.8 µM

CC[N+]1(C)C2CCC1CC(OC(=O)[C@H]1CCC(C(=O)OC3CC4CCC(C3)[N+]4(C)CC)(c3ccccc3)c3ccccc31)C2 (stereo partly drawn)
inactive: Potency [9] | Potency [11]

CN1CCN(C2=Cc3ccccc3Oc3ccc(Cl)cc32)CC1
active: Potency [13] 39.8 nM | Potency [14] 3.98 µM
inactive: Potency [2] > 46 µM | Potency [3] > 46 µM | Potency [12] | Potency [4] | Potency [8] | Potency [9] | Potency [10]
